GLD-1 RNA inh: GLD-1/TGE RNA complex disruptors, primary screen, biochemical, fluorescence polarization | Female germline-specific tumor suppressor gld-1 (Caenorhabditis elegans), Q17339 | 0.44% of 320,000 active | purified GLD-1 + fluorescein TGE RNA | inhibition, % at 5.96 µM;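 active means percent inhibition above a per-plate cutoff, the plate mean of test compounds plus 3 SD, cut at about 30% in these data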;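 further: 0% = DMSO wells with GLD-1 and probe and 100% = wells lacking GLD-1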
Target sequence (Q17339 whole entry, looked up): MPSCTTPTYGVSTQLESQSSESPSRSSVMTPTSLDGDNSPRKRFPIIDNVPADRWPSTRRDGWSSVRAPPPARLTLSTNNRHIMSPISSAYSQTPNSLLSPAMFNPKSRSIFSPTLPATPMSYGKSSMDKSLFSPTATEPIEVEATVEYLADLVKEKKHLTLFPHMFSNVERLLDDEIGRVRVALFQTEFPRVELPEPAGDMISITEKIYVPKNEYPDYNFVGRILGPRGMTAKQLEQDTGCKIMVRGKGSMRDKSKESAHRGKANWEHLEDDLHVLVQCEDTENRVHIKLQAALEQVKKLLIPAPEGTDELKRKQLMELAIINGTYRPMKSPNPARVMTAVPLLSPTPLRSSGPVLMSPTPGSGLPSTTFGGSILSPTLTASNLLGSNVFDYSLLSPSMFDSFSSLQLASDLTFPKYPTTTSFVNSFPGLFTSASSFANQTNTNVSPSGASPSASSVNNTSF
EBV gp42 inh: Epstein-Barr virus gp42 inhibitors, primary screen, biochemical, uHTS, fluorescence polarization. 0.42% of 220,000 active. Fluorescence polarization binding assay, mP read-out. inhibition, % (tested at 21.74 µM); in the data active means inhibition above about 50%
eLon inh: inhibitors of E. coli Lon protease, primary screen, biochemical, fluorescence polarization. P0A9M0. purified E. coli Lon protease. inhibition, % at 7.94 µM. 0.42% of 360,000 active. AID 602123, 2011; in the data active means inhibition above about 13%, passing the limit was not always enough;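 further: 0% = enzyme with probe and DMSO and 100% = no enzyme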
BCLXL inh: inhibitors of human Bcl-xL, primary screen, biochemical, fluorescence polarization, HTS. 0.7% of 320,000 active. GST-Bcl-xL / FITC-Bim BH3 peptide fluorescence polarization. Bcl-2-like protein 1 (Homo sapiens), Q07817. inhibition, % at 10.9 µM;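 active means inhibition above the mean of all tested compounds plus 3 SD, cutoff set per campaign, cut at about 30% in these data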;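 further: 0% = DMSO wells and 100% = unlabeled Bim-BH3 peptide competitor; inhibitors lower millipolarization by displacing the labeled peptide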
Target sequence (Q07817 whole entry, looked up): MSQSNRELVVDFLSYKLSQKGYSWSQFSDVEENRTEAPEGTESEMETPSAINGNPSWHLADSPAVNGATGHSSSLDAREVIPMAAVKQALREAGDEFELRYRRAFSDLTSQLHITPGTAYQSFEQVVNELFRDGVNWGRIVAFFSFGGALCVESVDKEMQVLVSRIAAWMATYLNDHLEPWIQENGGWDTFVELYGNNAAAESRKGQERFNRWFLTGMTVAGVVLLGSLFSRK
MCL1 BIM primary: inhibitors of MCL1 binding to BIM-BH3, primary screen, biochemical, fluorescence polarization | Induced myeloid leukemia cell differentiation protein Mcl-1 (Homo sapiens), Q07820 | GST-MCL1 / FITC-Bim-BH3 fluorescence polarization | inhibition, % at 10.9 µM | 0.68% of 320,000 active;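 active means inhibition above the mean inhibition of all tested compounds plus 3 SD, set per campaign, cut at about 40% in these data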;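 further: 0% = DMSO wells and 100% = unlabeled Bim-BH3 peptide control; higher means more loss of mP so more displacement of Bim peptide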
MEX-5 binding: MEX-5 zinc finger RNA-binding disruptors – biochemical, C. elegans, fluorescence polarization, MLPCN library, primary screen | Zinc finger protein mex-5 (Caenorhabditis elegans), Q9XUB2 | MEX-5/FITC-TCR2 RNA binding; active compounds read low | activity score (negative = inhibition of binding), % at 10 µM | 0.38% of 300,000 active;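 active means inhibition past about -25% in most replicates, and total fluorescence under double the plate's negative control median, limit read from the data; inconclusive means replicates evenly split on the limit, or fluorescence at least double controls; inactive means too little inhibition in most replicates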;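 further: 0% = DMSO and -100% = 5 µM competing unlabeled TCR2 RNA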
The depositor's hits bear a star. Rows were chosen to be rich in hits. Some 1.5% of all compounds tested hit in one or more screens of this group.

Results for CCOC(=O)c1ccc(N2C(=O)C3C(C2=O)C(C(=O)c2ccc(Cl)cc2)N2CCCC32)cc1 (configuration not stated) ?
GLD-1 RNA inh: 21.2; EBV gp42 inh: 93.6*; eLon inh: -16.9; BCLXL inh: 57.9*; MCL1 BIM primary: 35.6; MEX-5 binding: -6.4

What do the screens show for `O=C(c1ccco1)N1CCN(C(=O)C2CC(=O)N(c3ccc(Cl)cc3)C2)CC1` (configuration not stated)?
GLD-1 RNA inh: 2.8; eLon inh: 1.1; BCLXL inh: 6.1; MCL1 BIM primary: -3.9; MEX-5 binding: -0.3

How did CNC(=O)/C=C1\NC(C)(C)Cc2ccccc21 do in these assays?
GLD-1 RNA inh: -4.3; EBV gp42 inh: -19.3; eLon inh: -0.9; BCLXL inh: 1.4; MCL1 BIM primary: -3.2; MEX-5 binding: 2.0

How did C=CCn1c(=NC(=O)c2ccc(S(=O)(=O)N3CCCc4ccccc43)cc2)sc2cc(S(N)(=O)=O)ccc21 do in these assays?
GLD-1 RNA inh: 3.5; EBV gp42 inh: -8.5; eLon inh: -5.7; BCLXL inh: -6.7; MCL1 BIM primary: -9.8; MEX-5 binding: 5.3

How did CCOc1cccc(C2C(C(=O)c3ccco3)=C(O)C(=O)N2c2nnc(C)s2)c1 (configuration not stated) do in these assays?
GLD-1 RNA inh: 50.2*; eLon inh: 16.1; BCLXL inh: 43.4*; MCL1 BIM primary: 34.0

What do the screens show for `CC1(C)Cc2c(sc3[nH]c(=S)n(Cc4ccco4)c(=O)c23)CO1`?
GLD-1 RNA inh: 3.4; EBV gp42 inh: 7.4; eLon inh: -8.3; BCLXL inh: 0.6; MCL1 BIM primary: -6.0; MEX-5 binding: 1.9

What do the screens show for `Cc1ccc(NC(=O)c2oc3ccccc3c2NC(=O)C2CCCO2)cc1C` (configuration not stated)?
GLD-1 RNA inh: -7.8; EBV gp42 inh: -7.1; eLon inh: 0.3; BCLXL inh: -0.5; MCL1 BIM primary: 2.8; MEX-5 binding: 0.9

What do the screens show for `Cc1ccc2nc(Cl)cc(=O)n2c1`?
eLon inh: -7.7

Results for CNC(=O)/C(C#N)=C/c1c(N(Cc2ccccc2)Cc2ccccc2)nc2c(C)cccn2c1=O ?
GLD-1 RNA inh: 4.8; EBV gp42 inh: -26.3; eLon inh: -11.5; BCLXL inh: 154.2*; MCL1 BIM primary: -0.5; MEX-5 binding: 0.8

Results for CCOc1ccc(C(=O)OCC(=O)NCCCc2ccccc2)cc1 ?
GLD-1 RNA inh: 6.4; eLon inh: 7.7; BCLXL inh: 116.4*; MCL1 BIM primary: -0.6; MEX-5 binding: 0.1

What do the screens show for `COc1ccc(-c2nc3n(c2C)Cc2ccccc2-3)cc1`?
GLD-1 RNA inh: 3.7; EBV gp42 inh: 5.0; eLon inh: 7.3; BCLXL inh: 46.4*; MCL1 BIM primary: 41.5*; MEX-5 binding: -2.0

How did COc1ccc(Nc2ncnc3nc[nH]c23)cc1OC do in these assays?
GLD-1 RNA inh: 1.1; EBV gp42 inh: -7.7; eLon inh: -10.6; BCLXL inh: -1.2; MCL1 BIM primary: -0.5; MEX-5 binding: -33.2*

How did CCCS(=O)(=O)NC(=O)C1(C)CCCN(C(=O)c2cc(-c3cccs3)oc2C)C1 (configuration not stated) do in these assays?
eLon inh: -2.4

What do the screens show for `O=c1c2ccccc2c(C=Nc2ccccc2O)c(O)n1-c1nccs1`?
GLD-1 RNA inh: -17.4; EBV gp42 inh: 27.6; eLon inh: -38.4; BCLXL inh: 36.7*; MCL1 BIM primary: 30.2; MEX-5 binding: -13.0

What do the screens show for `N#Cc1ccsc1NC(=O)CSc1ncn[nH]1`?
GLD-1 RNA inh: -4.2; EBV gp42 inh: -6.8; eLon inh: 14.9; BCLXL inh: 3.8; MCL1 BIM primary: 4.3; MEX-5 binding: -0.6

Results for CCN(CC)CCCNc1cc(C)c(C#N)c2nc3ccccc3n12 ?
eLon inh: -9.2

What do the screens show for `COc1cc(C2c3sc(=O)[nH]c3SC3C(=O)N(c4ccc(Br)cc4)C(=O)C32)ccc1O` (configuration not stated)?
GLD-1 RNA inh: 12.3; EBV gp42 inh: -12.2; eLon inh: -6.0; BCLXL inh: 15.9; MCL1 BIM primary: 14.4; MEX-5 binding: -1.4

Results for CN1CCC[C@H]1CCNc1ccc2c(=O)c3ccccc3n(C)c2c1 ?
eLon inh: -3.5

What do the screens show for `Cc1cc(O)c(C(C)C)cc1N=C1CSC(=O)N1`?
GLD-1 RNA inh: 29.7; EBV gp42 inh: 31.1; eLon inh: 1.8; BCLXL inh: 40.4*; MCL1 BIM primary: 39.1; MEX-5 binding: inconclusive

What do the screens show for `O=Cc1ccc2ccc3cccnc3c2n1`?
GLD-1 RNA inh: 3.3; eLon inh: 6.8; BCLXL inh: 5.8; MCL1 BIM primary: 10.0; MEX-5 binding: -34.4*

Results for O=C1CCNc2c(Cl)cc(Cl)cc21 ?
GLD-1 RNA inh: 23.6; EBV gp42 inh: 71.3*; eLon inh: 13.0; BCLXL inh: 31.6*; MCL1 BIM primary: 29.5; MEX-5 binding: -4.8

Results for Oc1cc2c(cc1O)C1c3ccc(O)c(O)c3OCC1(O)C2 (configuration not stated) ?
GLD-1 RNA inh: 34.9*; EBV gp42 inh: -14.0; eLon inh: 10.5; BCLXL inh: 34.2*; MCL1 BIM primary: 77.5*

How did CSC1=N/C(=C\c2ccccc2F)C(=O)S1 do in these assays?
GLD-1 RNA inh: -3.8; EBV gp42 inh: 99.3*; eLon inh: 6.6; BCLXL inh: 5.2; MCL1 BIM primary: 6.5; MEX-5 binding: 1.6

What do the screens show for `O=C(NCCc1ccc(Cl)cc1)C1CCC(=O)N(C2CCCCCC2)C1` (configuration not stated)?
GLD-1 RNA inh: 0.6; eLon inh: -6.1; BCLXL inh: 134.6*; MCL1 BIM primary: 2.2; MEX-5 binding: -2.2

What do the screens show for `CN(C)c1ccc(/C=C2\CCC/C(=C\c3ccccc3)C2=O)cc1`?
GLD-1 RNA inh: -23.2; EBV gp42 inh: 118.6*; eLon inh: -182.8; BCLXL inh: -26.7; MCL1 BIM primary: -91.7; MEX-5 binding: -3.0

Results for O=C(/C=C/c1ccc(Cl)c(C(F)(F)F)c1)N1CCN(c2ccccn2)CC1 ?
GLD-1 RNA inh: 3.6; eLon inh: 8.2; BCLXL inh: 1.8; MCL1 BIM primary: 8.7; MEX-5 binding: -0.1

What do the screens show for `CCN(CC)C(=O)COC(=O)c1cc(-c2ccco2)nc2ccccc12`?
EBV gp42 inh: 51.8*; eLon inh: 16.8; MEX-5 binding: 0.8

Results for O=C(O)C1=CC2C=C(Cl)C=CC2OC1=O (configuration not stated) ?
eLon inh: -3.6

What do the screens show for `O=C(O)COc1ccccc1/C=N/Nc1ccc(S(=O)(=O)Nc2ccc(Cl)cc2)cc1[N+](=O)[O-]`?
GLD-1 RNA inh: 0.0; EBV gp42 inh: 9.8; eLon inh: -4.2; BCLXL inh: 14.4; MCL1 BIM primary: 10.5; MEX-5 binding: -1.6
